Laboratory results published in PubChem BioAssay (NCATS).
Results filed as inconclusive are left out. Unmarked numbers belong to inactive results. Active and inactive are the calls of the source. Calls follow the shape of the dose curve; as a rule, active = well fitted curve in the direction sought with a large enough effect; inconclusive = small, poorly fitted or top-dose-only effect, or another doubt; inactive = no such curve, though single readings can be large; an effect the other way counts as inactive or inconclusive.

Columns and labels:
[1] = Quantitative High-Throughput drug screen in 47 multiple myeloma cell lines against the NCATS MIPE library collection: KMS12PE_JCRB cell viability assay (AID 1918972); also: nearly all actives have a fitted effect of over 30% in size
Outline: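 Approved and investigational drugs from MIPE 4.0 were added by pin tool to 500 cells per well. After 48 hours at 37C, ATP-based CellTiter-Glo luminescence indicated remaining viability.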

[2] = Quantitative High-Throughput drug screen in 47 multiple myeloma cell lines against the NCATS MIPE library collection: KMS21BM_JCRB cell viability assay (AID 1918974); conditions: ATP luminescence, 48 h; viability: at 45.8 µM (top of the series)
Outline: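 Myeloma cell lines, 500 cells per well, exposed to MIPE 4.0 library compounds for 48 h at 37C, 5% CO2. Viability from ATP by CellTiter-Glo luminescence; normalised to DMSO (100%) and media-only (0%) wells.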

[3] = Quantitative High-Throughput drug screen in 47 multiple myeloma cell lines against the NCATS MIPE library collection: MMM1_PLB cell viability assay (AID 1918976); also: nearly all actives have a fitted effect of over 35% in size
Outline: (§1)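 MIPE 4.0 approved/investigational drugs; 500 cells/well; 48 h 37 °C humidified 5% CO2; CTG luminescence readout; DMSO = 100%, media = 0% viability.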

[4] = Quantitative High-Throughput drug screen in 47 multiple myeloma cell lines against the NCATS MIPE library collection: OCIMY1_PLB cell viability assay (AID 1918979); also: nearly all actives have a fitted effect of over 35% in size
Outline: as §1

[5] = Quantitative High-Throughput drug screen in 47 multiple myeloma cell lines against the NCATS MIPE library collection: MM1S_ATCC cell viability assay (AID 1918980); also: nearly all actives have a fitted effect of over 45% in size
Outline: as §1

[6] = Quantitative High-Throughput drug screen in 47 multiple myeloma cell lines against the NCATS MIPE library collection: MM1R_ATCC cell viability assay (AID 1918981); also: nearly all actives have a fitted effect of over 35% in size
Outline: as §1

[7] = Quantitative High-Throughput drug screen in 47 multiple myeloma cell lines against the NCATS MIPE library collection: LP1_DSMZ cell viability assay (AID 1918982); also: nearly all actives have a fitted effect of over 35% in size
Outline: as §1

[8] = Quantitative High-Throughput drug screen in 47 multiple myeloma cell lines against the NCATS MIPE library collection: KMS28PE_JCRB cell viability assay (AID 1918983); also: nearly all actives have a fitted effect of over 35% in size
Outline: as §1

[9] = Quantitative High-Throughput drug screen in 47 multiple myeloma cell lines against the NCATS MIPE library collection: OCIMY7_PLB cell viability assay (AID 1918987); conditions: OCI-MY7 myeloma viability, CellTiter-Glo ATP, 48 h; viability (% of DMSO): at 45.8 µM (top of the series); also: nearly all actives have a fitted effect of over 65% in size
Outline: as §1

[10] = Quantitative High-Throughput drug screen in 47 multiple myeloma cell lines against the NCATS MIPE library collection: OCIMY5_PLB cell viability assay (AID 1918988); also: nearly all actives have a fitted effect of over 65% in size
Outline: as §1

[11] = Quantitative High-Throughput drug screen in 47 multiple myeloma cell lines against the NCATS MIPE library collection: OPM1_PLB cell viability assay (AID 1918989); also: nearly all actives have a fitted effect of over 40% in size
Outline: as §1

[12] = Quantitative High-Throughput drug screen in 47 multiple myeloma cell lines against the NCATS MIPE library collection: SKMM1_PLB cell viability assay (AID 1919863); conditions: SKMM1 myeloma viability, CellTiter-Glo ATP, 48 h; viability: hits give low values; also: nearly all actives have a fitted effect of over 35% in size
Outline: as §1

[13] = Quantitative High-Throughput drug screen in 47 multiple myeloma cell lines against the NCATS MIPE library collection: U266_ATCC cell viability assay (AID 1919864); also: nearly all actives have a fitted effect of over 35% in size
Outline: as §1

[14] = Quantitative High-Throughput drug screen in 47 multiple myeloma cell lines against the NCATS MIPE library collection: XG6_PLB cell viability assay (AID 1919865); also: nearly all actives have a fitted effect of over 40% in size
Outline: as §1

[15] = Quantitative High-Throughput drug screen in 47 multiple myeloma cell lines against the NCATS MIPE library collection: NCIH929_DSMZ cell viability assay (AID 1918978); also: nearly all actives have a fitted effect of over 35% in size
Outline: as §1

[16] = Quantitative High-Throughput drug screen in 47 multiple myeloma cell lines against the NCATS MIPE library collection: KMS34_JCRB cell viability assay (AID 1918985); also: nearly all actives have a fitted effect of over 40% in size
Outline: as §1

[17] = Quantitative High-Throughput drug screen in 47 multiple myeloma cell lines against the NCATS MIPE library collection: KMS26_JCRB cell viability assay (AID 1918975); also: nearly all actives have a fitted effect of over 45% in size
Outline: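 Relative luminescence from CellTiter-Glo served as the viability signal, referenced to DMSO-treated (100%) and cell-free medium (0%) controls. Treatment lasted 48 hours at 37C with 500 cells per well.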

[18] = Quantitative High-Throughput drug screen in 47 multiple myeloma cell lines against the NCATS MIPE library collection: L363_DSMZ cell viability assay (AID 1918984); conditions: L363 myeloma viability, CellTiter-Glo ATP luminescence, 48 h; viability (% of control): at 45.8 µM (top of the series); also: nearly all actives have a fitted effect of over 40% in size
Outline: as §1

[19] = Quantitative High-Throughput drug screen in 47 multiple myeloma cell lines against the NCATS MIPE library collection: MOLP8_DSMZ cell viability assay (AID 1918977); also: nearly all actives have a fitted effect of over 45% in size
Outline: as §1
Potency is read from the fitted curve at half-maximal effect.

SMILES | Potency [1] | Potency [2] | Potency [3] | Potency [4] | Potency [5] | Potency [6] | Potency [7] | Potency [8] | Potency [9] | Potency [10] | Potency [11] | Potency [12] | Potency [13] | Potency [14] | Potency [15] | Potency [16] | Potency [17] | Potency [18] | viability [12] [%] | Potency [19]
CN(C)CC[C@H](CSc1ccccc1)Nc1ccc(S(=O)(=O)NC(=O)c2ccc(N3CCN(Cc4ccccc4-c4ccc(Cl)cc4)CC3)cc2)cc1[N+](=O)[O-] | 0.0235 µM (active) | 0.0833 µM (active) | 0.526 µM (active) | 3.72 µM (active) | 1.66 µM (active) | 0.833 µM (active) | 23.5 µM (active) | 1.48 µM (active) | 0.209 µM (active) | 0.0469 µM (active) | 10.5 µM (active) | 18.7 µM (active) | 14.8 µM (active) | 3.72 µM (active) |  |  |  |  |  | 
CCC[C@H](N[C@@H](C)C(=O)N1[C@@H]2CCCC[C@H]2C[C@H]1C(=O)O)C(=O)OCC | 6.62 µM (active) | inactive |  |  | 20.9 µM (active) |  |  | inactive |  |  |  | 18.7 µM (active) |  |  | inactive | inactive |  |  |  | 
CO[C@H]1/C=C\O[C@@]2(C)Oc3c(C)c(O)c4c(O)c(c5c(nc6cc(C)ccn65)c4c3C2=O)NC(=O)C(C)=CC=C[C@H](C)[C@H](O)[C@@H](C)[C@@H](O)[C@@H](C)[C@H](OC(C)=O)[C@H]1C | 11.8 µM (active) |  | 0.0148 µM (active) | inactive |  |  | inactive |  |  | 16.6 µM (active) |  |  |  | inactive |  |  | 8.33 µM (active) | 20.9 µM (active) |  | 
O=C1C(CCC(O)c2ccc(F)cc2)C(c2ccc(O)cc2)N1c1ccc(F)cc1 (stereo not given) | 20.9 µM (active) |  |  | inactive |  | inactive | inactive | inactive | inactive |  | inactive |  |  | 2.09 µM (active) | inactive | inactive | inactive | inactive | 99.3 | 
O=C(O)Cc1cccc(OCCCN(Cc2cccc(C(F)(F)F)c2Cl)CC(c2ccccc2)c2ccccc2)c1 | inactive |  | 6.62 µM (active) | inactive | 20.9 µM (active) |  |  | 23.5 µM (active) | 13.2 µM (active) |  | 18.7 µM (active) | 11.8 µM (active) | inactive |  | 18.7 µM (active) |  |  |  |  | 
C[C@H](c1ccc(F)cc1CCCC(=O)O)N(c1cc(F)ccc1F)S(=O)(=O)c1ccc(Cl)cc1 | inactive |  |  | inactive | 10.5 µM (active) |  |  |  | 13.2 µM (active) | 14.8 µM (active) |  |  |  | 2.64 µM (active) | 6.62 µM (active) |  | 0.743 µM (active) |  |  | 
O=C(C=Cc1ccc(O)cc1)c1ccc(O)cc1O | 14.8 µM (active) |  | 5.9 µM (active) |  | 23.5 µM (active) |  |  | 23.5 µM (active) | 4.69 µM (active) | 14.8 µM (active) | 20.9 µM (active) |  | 23.5 µM (active) | 18.7 µM (active) | 16.6 µM (active) |  |  |  |  | 14.8 µM (active)
NCc1c[nH]c(=S)n1[C@H]1CCc2c(F)cc(F)cc2C1 | 14.8 µM (active) |  |  | inactive | 23.5 µM (active) | 16.6 µM (active) |  | 14.8 µM (active) |  | 9.35 µM (active) | 18.7 µM (active) |  |  | 18.7 µM (active) |  | 20.9 µM (active) | 20.9 µM (active) |  |  | 18.7 µM (active)
O=c1[nH]c(=O)n([C@H]2C[C@@H](O)[C@@H](CO)O2)cc1I | 1.48 µM (active) |  |  | inactive |  | 6.62 µM (active) | inactive | inactive |  | inactive | inactive |  |  | inactive | inactive | 2.09 µM (active) | inactive |  | 119 | 
CCCCCCOC(=O)N=C(N)c1ccc(NCc2nc3cc(C(=O)N(CCC(=O)OCC)c4ccccn4)ccc3n2C)cc1 | 18.7 µM (active) |  | 14.8 µM (active) |  |  | 20.9 µM (active) | 14.8 µM (active) |  |  | 20.9 µM (active) |  |  |  | 11.8 µM (active) |  |  |  | 13.2 µM (active) |  | 20.9 µM (active)
O=C(O)c1ccc(O)c2ncc(N3CCOCC3)cc12 | 26.4 µM (active) |  |  | inactive | 23.5 µM (active) |  | 20.9 µM (active) | inactive |  | 13.2 µM (active) | inactive | 18.7 µM (active) |  |  | 18.7 µM (active) |  | inactive | 20.9 µM (active) |  | 
O=C(O)CCNc1cc(N2CCc3ccccc3CC2)nc(-c2ccccn2)n1 | inactive |  |  | inactive |  | 16.6 µM (active) | inactive |  |  | 23.5 µM (active) | 5.26 µM (active) |  | inactive | inactive | inactive |  | inactive |  |  | 
CC(C)(O)CC(=O)NCCn1ccc2ncnc(Nc3ccc(Oc4cccc(C(F)(F)F)c4)c(Cl)c3)c21 | 5.9 µM (active) |  | 20.9 µM (active) | inactive | 0.332 µM (active) |  |  | 26.4 µM (active) | 13.2 µM (active) | 1.18 µM (active) | 26.4 µM (active) | 23.5 µM (active) | 16.6 µM (active) |  |  | 23.5 µM (active) | 26.4 µM (active) |  |  | 
